Test results from PubChem BioAssay AID624169 (The Scripps Research Institute Molecular Screening Center, 2012).
Where “and” joins values, the source holds several entries; their conditions need not be identical. Equal entries are not always repeated. About 2,400 (0.67%) of roughly 360,000 compounds were called active.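 Rule for the calls: active = activation above a run cutoff, the mean activation of all tested compounds plus 3 SD (cut at about 14% in these data); inactive = the rest.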 The entries come from a sample that favours actives as a whole.

Biological target: 5-hydroxytryptamine receptor 2A (Mus musculus) (UniProt P35363)
Assay: activation of mouse 5-HT2A receptor – cell-based, luminescence, primary screen (AID 624169);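 note: 0% = plate median of compound wells and 100% = 30 µM serotonin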
Conditions: CHO-K1 mHTR2A beta-arrestin complementation, at 7.6 µM, hits give high values, percent of 30 µM serotonin response

5-hydroxytryptamine receptor 2A (Mus musculus), sequence (P35363 whole entry, looked up): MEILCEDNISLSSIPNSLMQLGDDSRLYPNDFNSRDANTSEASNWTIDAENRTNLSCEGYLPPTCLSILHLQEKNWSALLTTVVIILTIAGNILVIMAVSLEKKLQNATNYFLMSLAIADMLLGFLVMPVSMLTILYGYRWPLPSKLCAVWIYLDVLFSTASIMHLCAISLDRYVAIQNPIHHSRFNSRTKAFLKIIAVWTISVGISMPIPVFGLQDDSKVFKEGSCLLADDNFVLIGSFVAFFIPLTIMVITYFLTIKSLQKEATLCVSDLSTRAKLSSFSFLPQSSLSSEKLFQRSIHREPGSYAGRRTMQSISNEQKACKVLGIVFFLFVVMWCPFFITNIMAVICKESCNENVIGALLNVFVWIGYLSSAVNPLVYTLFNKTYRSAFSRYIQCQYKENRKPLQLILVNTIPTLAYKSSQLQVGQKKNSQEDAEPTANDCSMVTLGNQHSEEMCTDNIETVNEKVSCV

activation, active:
COc1ccc(-c2nc3cc([N+](=O)[O-])ccc3o2)cc1OC 15.3%
Cc1ccc(C(=O)NCC(=O)OCc2nnc(-c3ccccc3)o2)cc1 14.8%
COC(=O)c1ccc(CSc2nnc(NC(C)C)s2)cc1 16%
C=CCn1c(=NC(=O)c2cccs2)sc2cc(NC(C)=O)ccc21 23.5%
Cc1ccc(N2C(=O)C3N=NN(CC(=O)N4N=C(c5cccc6ccccc56)CC4c4ccccc4)C3C2=O)cc1 (configuration not stated) 17.6%
COCCN(Cc1cc2cc3c(cc2nc1Cl)OCO3)C(=O)c1cccc(C)c1 16.6%
CC(C)(C)C(=O)OCc1nc(-c2ccc(O)c(O)c2)cs1 14.9%
Cc1[nH]c2ccccc2c1CCN(Cc1cccs1)C(=S)NC(C)(C)C 24.1%
O=S(=O)(c1ccc(OCC(O)CN2CCN(c3ccccc3Cl)CC2)cc1)N1CCOCC1 (configuration not stated) 22.4%
COc1ccccc1CN1CCN(Cc2cc(OC)c(OC)cc2OC)CC1 25.8%
O=C(O)C1C2C=CC(O2)C1C(=O)NCCc1cccc(Cl)c1 (configuration not stated) 21.1%
Cc1ccc(NC(=O)CCOc2ccccc2)cc1S(=O)(=O)Nc1ccccc1Cl 15.2%
CCCN(CCc1ccccc1)C1CCc2c(O)cccc2C1 (configuration not stated) 50.6%

activation, inactive:
C=C(C)C(=O)Nc1cccc(C2=NOC3(C2)C[C@H](C(N)=O)N(C(=O)C(c2ccccc2)c2ccccc2)C3)c1 (some centres not stated) 5.68%
Cn1c2c(c(=O)n(C)c1=O)C(c1cccc([N+](=O)[O-])c1)Nc1ccccc1O2 (configuration not stated) -3.64%
CCN(CCn1cccn1)Cc1nc(-c2ccc(C(=O)OC)cc2)no1 2.48%
Cc1ccc(C(NC(=O)C2CCN(CCOc3ccc(Cl)cc3Cl)CC2)c2ccccn2)cc1 (configuration not stated) -3.52%
CC(C)CN(C(=O)c1cccc(S(=O)(=O)N2CCCCC2)c1)C1CCS(=O)(=O)C1 (configuration not stated) 3.09%
COC(=O)c1ccc(CSc2nncn2C)cc1 4.16%
CS(=O)(=O)c1ccc(Cl)c(NC(=O)COC(=O)c2cccc(S(=O)(=O)N3CCCC3)c2)c1 -2.1%
COc1ccccc1NC(=O)c1ccc(N2CC3CC(C2)c2cccc(=O)n2C3)c(NC(=O)c2cccnc2)c1 (configuration not stated) 3.35%
C#CCSc1nnc(-c2sc3ccccc3c2Cl)o1 3.02%
Cc1cc(C(=O)NNS(=O)(=O)c2ccccc2C(F)(F)F)nn1C(C)(C)C -0.74%
Cc1c(C(C)(C)O)[nH]c2ccc(C#N)cc12 3.5%
O=C(Nc1ccc(Cl)cc1)c1csc([C@H]2C[C@H](O)[C@@H](CO)O2)n1 4.98%
Cc1cccc(N2CC(C)Cn3c2nc2c3c(=O)n(CC(=O)OCc3ccccc3)c(=O)n2C)c1 (configuration not stated) 0.76%
COC(=O)c1ccc(CSc2nncn2N)cc1 -0.96%
CCn1c(SCC(=O)NCC2CCCO2)nc2ccccc21 (configuration not stated) 2.38%
Nc1[nH][nH]c(=O)c1N=Nc1ccc2c(c1)OCO2 -2.91%
Cc1ccccc1NC(=O)CCOc1ccccc1 4.29%
O=C(Nc1cccc(Cc2ccccc2)c1)Nc1ccc2nc([C@@H]3O[C@H](CO)[C@@H](O)[C@H](O)[C@H]3O)[nH]c2c1 -13%
Cc1ccc(S(=O)(=O)NN=C2CC(C)(C)CC(=O)C2(C)C)cc1 -0.12%
O=C(c1ccncc1)N1CCN(S(=O)(=O)c2cc(C(F)(F)F)cc(C(F)(F)F)c2)CC1 -5.52%
COC(=O)c1ccccc1N=Nc1c(C)[nH][nH]c1=O -4.12%
O=C(CSc1nnc(N2CCOCC2)n1-c1cccc(F)c1)N1CCN(c2ccccn2)CC1 -5.52%
O=C(O)c1ccccc1Cc1ccc(F)c2ccccc12 -0.35%
Cc1ccc(CC2(C)C(=O)Nc3ccc(OC(F)(F)F)cc32)cc1 (configuration not stated) -3.94%
Cc1cccc(C(=O)N[C@H](C(=O)NCc2cccs2)C(C)C)c1 5.5%
Cc1ccc2nc(NC(=O)C3CCN(S(=O)(=O)c4ccc5c(c4)oc(=O)n5C)CC3)sc2c1 -3.71%
Cc1cc([N+](=O)[O-])c(NC2CCCCC2)c([N+](=O)[O-])c1 0.25%
O=C(O)Cc1csc(-c2cccc(Oc3ccccc3)c2)n1 5.47% and 2.04%
COc1ccc(CCNC(=O)C2CCCN2C(=O)Nc2ccccc2)cc1OC (configuration not stated) -3.12%
O=C(CN1CCC(O)(c2cccc(C(F)(F)F)c2)CC1)NCCc1ccccc1 -1.29%
COc1ccc(/C(O)=C2/C(=O)C(=O)N(c3nc(C)c(C)s3)C2c2ccco2)cc1 (configuration not stated) 0.59%
CC(C)(C)SCCSC1=CC(=O)CC(c2ccccc2)C1 (configuration not stated) -1.98%
c1ccc(-c2nnc3n2NC(c2ccc4c(c2)OCO4)S3)cc1 (configuration not stated) -0.81%
O=C(Nc1ccccc1C(=O)O)c1ccc(N2C(=O)C3CC=CCC3C2=O)cc1 (configuration not stated) -7.43%
CCOC(=O)[C@]12CCCC=C1N(CCC1=CCCCC1)C(=O)[C@H](CC(=O)NCCCCc1ccccc1)C2 3.93%
O=C(Nc1cccc2c1CCCC2)C1CCN(C(=O)NC2CCCCC2)CC1 2.77%
C[C@H](CO)N1C[C@H](C)[C@@H](CN(C)S(=O)(=O)c2ccc(F)cc2)Oc2c(NC(=O)Nc3ccccc3)cccc2C1=O 1.16%
COc1ccc(C(=O)OCC(=O)NC(=O)CCSc2ccccc2)cc1 1.32%
CCCCCC(O)(CCN1CCCCC1)c1ccccc1 (configuration not stated) -1.22%
CCc1nc2c(OCCc3cccc(OC)c3)cccn2c1N(C)C(=O)c1ccc(C)cc1 -1.71%
CCCCn1c(N)c(N(CCC(C)C)C(=O)c2ccc([N+](=O)[O-])o2)c(=O)[nH]c1=O 5.32%
CC1CCN(C(=O)COC(=O)c2cc(S(=O)(=O)N3CCOCC3)ccc2Cl)CC1 -1.57%
CCS(=O)(=O)Nc1ccc(C2=NN(S(=O)(=O)c3ccc(F)cc3)C(c3ccco3)C2)cc1 (configuration not stated) -6.66%
CCOC(=O)c1ccc(NC(=O)CS(=O)(=O)c2cn(CC)c3ccccc23)cc1 -0.07%
COCCCn1cc(CN2CC(N(C)C)CS2(=O)=O)nn1 (configuration not stated) 5.48%
Cc1ccc(C)c(NC(=O)C(c2ccccc2)N2CCN(CC(=O)NC3CC3)CC2)c1 (configuration not stated) 1.96%
O=S(=O)(Cc1cc(Cl)nc(-c2cccnc2)n1)c1ccccc1 -2.49%
Cc1ccccc1C(=O)N1CCC(C(=O)Oc2ccc(C#N)cc2)CC1 -3.91%
Cn1ncc2c(N3CCCCC3)nc(NCCCO)nc21 1.52%
